# Many of the other results were omitted from the sample, so the strongest signals are more common in it than they were.
# How the values were obtained:
# Test in all cases: glycan array binding signal (z-score within array); higher = stronger binding
# Settings in all cases: glycan notation: IUPAC condensed, linker removed
# [1] = biological target: Fuc(a1-2)Gal(b1-3)GlcNAc(b1-2)Man(a1-3)[Fuc(a1-2)Gal(b1-3)GlcNAc(b1-2)Man(a1-6)]Man(b1-4)GlcNAc(b1-4)GlcNAc
# In short: (§1)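 The binding signal is a Z-score computed within each array and averaged over linkers. Arrays of the same protein sequence at different concentrations or buffers were also averaged together. Data originate from 3228 arrays in the Consortium for Functional Glycomics database, kept only where the protein sequence was available.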
# [2] = biological target: Fuc(a1-2)Gal(b1-3)GlcNAc(b1-3)Gal(b1-4)Glc
# In short: as §1
# [3] = biological target: Fuc(a1-2)Gal(b1-3)GlcNAc(b1-3)[Gal(b1-4)GlcNAc(b1-6)]Gal(b1-4)Glc
# In short: as §1
# [4] = biological target: Fuc(a1-2)Gal(b1-4)Glc
# In short: as §1
# [5] = biological target: Fuc(a1-2)Gal(b1-4)GlcNAc(b1-6)GalNAc
# In short: as §1
# [6] = biological target: Fuc(a1-2)[Gal(a1-3)]Gal(b1-3)GalNAc
# In short: as §1
# [7] = biological target: Fuc(a1-2)[Gal(a1-3)]Gal(b1-4)Glc
# In short: as §1
# [8] = biological target: Fuc(a1-2)[Gal(a1-4)]Gal(b1-4)GlcNAc
# In short: as §1
# [9] = biological target: Fuc(a1-2)[GalNAc(a1-3)]Gal(b1-4)GlcNAc
# In short: as §1
# [10] = biological target: Fuc(a1-3)[Gal(b1-4)]GlcNAc(b1-2)Man(a1-3)[Fuc(a1-3)[Gal(b1-4)]GlcNAc(b1-2)Man(a1-6)]Man(b1-4)GlcNAc(b1-4)GlcNAc
# In short: as §1
# [11] = biological target: Fuc(a1-3)[Gal(b1-4)]GlcNAc(b1-6)GalNAc
# In short: as §1
# [12] = biological target: Gal(a1-3)Gal(b1-3)GlcNAc(b1-2)Man(a1-3)[Gal(a1-3)Gal(b1-3)GlcNAc(b1-2)Man(a1-6)]Man(b1-4)GlcNAc(b1-4)GlcNAc
# In short: as §1
# [13] = biological target: Gal(a1-3)Gal(b1-3)[Fuc(a1-4)]GlcNAc(b1-2)Man(a1-3)[Gal(a1-3)Gal(b1-3)[Fuc(a1-4)]GlcNAc(b1-2)Man(a1-6)]Man(b1-4)GlcNAc(b1-4)GlcNAc
# In short: as §1
# [14] = biological target: Gal(a1-4)Gal(b1-3)GlcNAc(b1-2)Man(a1-3)[Gal(a1-4)Gal(b1-3)GlcNAc(b1-2)Man(a1-6)]Man(b1-4)GlcNAc(b1-4)GlcNAc
# In short: as §1
# [15] = biological target: Gal(a1-4)Gal(b1-4)Glc
# In short: as §1
# [16] = biological target: Gal(b1-3)GlcNAc(b1-2)Man(a1-3)[Gal(b1-3)GlcNAc(b1-2)Man(a1-6)]Man(b1-4)GlcNAc(b1-4)GlcNAc
# In short: as §1
# [17] = biological target: Gal(b1-3)GlcNAc(b1-3)Gal(b1-4)[Fuc(a1-3)]GlcNAc(b1-6)[Gal(b1-3)GlcNAc(b1-3)]Gal(b1-4)Glc
# In short: as §1
# [18] = biological target: Gal(b1-3)GlcNAc6S
# In short: as §1
# [19] = biological target: Gal(b1-4)GlcNAc(b1-2)Man(a1-3)[Man(a1-6)]Man(b1-4)GlcNAc(b1-4)GlcNAc
# In short: as §1
# [20] = biological target: Gal(b1-4)GlcNAc(b1-3)Gal(b1-4)GlcNAc(b1-3)Gal(b1-4)GlcNAc(b1-2)Man(a1-3)[Gal(b1-4)GlcNAc(b1-3)Gal(b1-4)GlcNAc(b1-3)Gal(b1-4)GlcNAc(b1-2)Man(a1-6)]Man(b1-4)GlcNAc(b1-4)GlcNAc
# In short: as §1
# [21] = biological target: Gal(b1-4)GlcNAc(b1-3)Gal(b1-4)GlcNAc(b1-3)Gal(b1-4)GlcNAc(b1-3)Gal(b1-4)GlcNAc(b1-2)Man(a1-3)[Gal(b1-4)GlcNAc(b1-3)Gal(b1-4)GlcNAc(b1-3)Gal(b1-4)GlcNAc(b1-3)Gal(b1-4)GlcNAc(b1-2)Man(a1-6)]Man(b1-4)GlcNAc(b1-4)GlcNAc
# In short: as §1
# [22] = biological target: Gal(b1-4)GlcNAc(b1-3)Gal(b1-4)GlcNAc(b1-3)Gal(b1-4)GlcNAc(b1-3)Gal(b1-4)GlcNAc(b1-3)Gal(b1-4)GlcNAc(b1-2)Man(a1-3)[Gal(b1-4)GlcNAc(b1-3)Gal(b1-4)GlcNAc(b1-3)Gal(b1-4)GlcNAc(b1-3)Gal(b1-4)GlcNAc(b1-3)Gal(b1-4)GlcNAc(b1-2)Man(a1-6)]Man(b1-4)GlcNAc(b1-4)GlcNAc
# In short: as §1
# [23] = biological target: Gal(b1-4)GlcNAc(b1-3)Gal(b1-4)[Fuc(a1-3)]GlcNAc(b1-3)Gal(b1-4)[Fuc(a1-3)]GlcNAc
# In short: as §1
# [24] = biological target: Gal(b1-4)GlcNAc(b1-6)GalNAc
# In short: as §1
# [25] = biological target: Gal3S(b1-3)GlcNAc
# In short: as §1
# [26] = biological target: Gal6S(b1-4)Glc6S
# In short: as §1
# [27] = biological target: Gal6S(b1-4)GlcNAc
# In short: as §1
# [28] = biological target: GalNAc(b1-4)Gal(b1-4)Glc
# In short: as §1
# [29] = biological target: Glc(a1-6)Glc(a1-6)Glc(a1-6)Glc
# In short: as §1
# [30] = biological target: Glc(b1-4)Glc
# In short: as §1
# [31] = biological target: GlcA3S(b1-3)Gal(b1-4)GlcNAc(b1-3)Gal(b1-4)Glc
# In short: as §1
# [32] = biological target: GlcNAc(b1-3)Gal(b1-4)GlcNAc
# In short: as §1
# [33] = biological target: GlcNAc(b1-3)Gal(b1-4)GlcNAc(b1-3)Gal(b1-4)GlcNAc(b1-3)Gal(b1-4)GlcNAc(b1-2)Man(a1-3)[GlcNAc(b1-3)Gal(b1-4)GlcNAc(b1-3)Gal(b1-4)GlcNAc(b1-3)Gal(b1-4)GlcNAc(b1-2)Man(a1-6)]Man(b1-4)GlcNAc(b1-4)[Fuc(a1-6)]GlcNAc
# In short: as §1
# [34] = biological target: GlcNAc(b1-3)Man
# In short: as §1
# [35] = biological target: GlcNAc(b1-4)Gal(b1-4)GlcNAc
# In short: as §1
# [36] = biological target: GlcNAc(b1-4)GlcNAc(b1-4)GlcNAc(b1-4)GlcNAc(b1-4)GlcNAc(b1-4)GlcNAc
# In short: as §1
# [37] = biological target: GlcNAc(b1-6)GalNAc
# In short: as §1
# [38] = biological target: Man(a1-2)Man(a1-2)Man(a1-6)[Man(a1-3)]Man
# In short: as §1
# [39] = biological target: Man(a1-3)[Man(a1-6)]Man(a1-6)[Man(a1-3)]Man
# In short: as §1
# [40] = biological target: Man(a1-6)Man
# In short: as §1
# [41] = biological target: Neu5Ac(a2-3)Gal(b1-4)GlcNAc(b1-2)[Neu5Ac(a2-3)Gal(b1-4)GlcNAc(b1-6)]Man(a1-6)[Neu5Ac(a2-3)Gal(b1-4)GlcNAc(b1-2)Man(a1-3)][GlcNAc(b1-4)]Man(b1-4)GlcNAc(b1-4)GlcNAc
# In short: as §1
# [42] = biological target: Neu5Ac(a2-6)Gal(b1-3)GlcNAc(b1-3)[Gal(b1-4)GlcNAc(b1-6)]Gal(b1-4)Glc
# In short: as §1
# [43] = biological target: Neu5Ac(a2-6)Gal(b1-4)GlcNAc
# In short: as §1
# [44] = biological target: Neu5Ac(a2-6)Gal(b1-4)GlcNAc(b1-2)Man(a1-6)[GlcNAc(b1-2)Man(a1-3)]Man(b1-4)GlcNAc(b1-4)GlcNAc
# In short: as §1
# [45] = biological target: Neu5Ac(a2-6)Gal(b1-4)GlcNAc(b1-2)[Neu5Ac(a2-6)Gal(b1-4)GlcNAc(b1-4)]Man(a1-3)[GlcNAc(b1-4)][Neu5Ac(a2-6)Gal(b1-4)GlcNAc(b1-2)[Neu5Ac(a2-6)Gal(b1-4)GlcNAc(b1-6)]Man(a1-6)]Man(b1-4)GlcNAc(b1-4)GlcNAc
# In short: as §1
# [46] = biological target: Neu5Ac(a2-6)Gal(b1-4)GlcNAc(b1-3)Gal(b1-4)GlcNAc(b1-3)GalNAc
# In short: as §1
# [47] = biological target: Neu5Ac(a2-6)Gal(b1-4)GlcNAc(b1-3)GalNAc
# In short: as §1
# [48] = biological target: Neu5Gc(a2-6)GalNAc
# In short: as §1
binder,measurement,setting,value
PX9961Q-bfa-504-27-504 (Bacteroides fragilis) (protein) NDWLDRKPADGIPSEDAITNYNDALTARTGMYDGIQGNSNATSYYGARMFYYGDVRADDMQARTQGMRSSSCYEMLYTVDDAPNMWNIPYNVIRRANRLIEAINEKKVTDATEAQIGKIYSEALVVRALVHFDLVRIYGMPYTADNGASLGVPVIVKPLERNDLPSRNTVAEVYTQVITDLTDAINSGYLAKDQTPGYINEWAAKALLTRVYLTKGDNENALKVAEDIITNSPYKLWTNEEYVNAWYKSNGAHTNEMIFEVVNASNDDWTDRNGIAYLLNENGYADAIVTKSFMNMLSQDPKDVRIGMVLPAQYDKDLQEEYGDAKIFINKFPADKDDVGEMRLNNLPLLRLSEVYLSAAEAAAKLGGHQDKAAKYLNEIVQRANPEAKAISEADATVERIILERRKEMIGEGQRYFDALRNNETIVRYKDEGDKGYHYSLIKESQSFDRTYFRAILPIPVDETNVNPNLRAQQNPGY,glycan array binding signal (z-score),[1],2.69
same,glycan array binding signal (z-score),[2],0.015
same,glycan array binding signal (z-score),[3],-0.322
same,glycan array binding signal (z-score),[4],-0.701
same,glycan array binding signal (z-score),[5],0.145
same,glycan array binding signal (z-score),[6],0.904
same,glycan array binding signal (z-score),[7],0.106
same,glycan array binding signal (z-score),[8],1.12
same,glycan array binding signal (z-score),[9],-0.704
same,glycan array binding signal (z-score),[10],0.155
same,glycan array binding signal (z-score),[11],4.03
same,glycan array binding signal (z-score),[12],0.772
same,glycan array binding signal (z-score),[13],8.13
same,glycan array binding signal (z-score),[14],2.6
same,glycan array binding signal (z-score),[15],0.623
same,glycan array binding signal (z-score),[16],3.77
same,glycan array binding signal (z-score),[17],12.8
same,glycan array binding signal (z-score),[18],-0.822
same,glycan array binding signal (z-score),[19],-0.622
same,glycan array binding signal (z-score),[20],2.45
same,glycan array binding signal (z-score),[21],2.49
same,glycan array binding signal (z-score),[22],0.85
same,glycan array binding signal (z-score),[23],-0.284
same,glycan array binding signal (z-score),[24],0.056
same,glycan array binding signal (z-score),[25],-0.053
same,glycan array binding signal (z-score),[26],-0.063
same,glycan array binding signal (z-score),[27],-0.679
same,glycan array binding signal (z-score),[28],0.821
same,glycan array binding signal (z-score),[29],-0.611
same,glycan array binding signal (z-score),[30],-0.009
same,glycan array binding signal (z-score),[31],-1.22
same,glycan array binding signal (z-score),[32],-0.27
same,glycan array binding signal (z-score),[33],2.65
same,glycan array binding signal (z-score),[34],0.083
same,glycan array binding signal (z-score),[35],-0.752
same,glycan array binding signal (z-score),[36],-0.594
same,glycan array binding signal (z-score),[37],0.361
same,glycan array binding signal (z-score),[38],0.712
same,glycan array binding signal (z-score),[39],0.661
same,glycan array binding signal (z-score),[40],-0.352
same,glycan array binding signal (z-score),[41],0.676
same,glycan array binding signal (z-score),[42],6.14
same,glycan array binding signal (z-score),[43],-0.355
same,glycan array binding signal (z-score),[44],-0.638
same,glycan array binding signal (z-score),[45],2.53
same,glycan array binding signal (z-score),[46],-0.164
same,glycan array binding signal (z-score),[47],-0.107
same,glycan array binding signal (z-score),[48],0.187
